Test results taken from PMC7862700, “An all-to-all approach to the identification of sequence-specific readers for epigenetic DNA modifications on cytosine”.

Tests used:
Experiment in all cases: DAPPL (digital affinity profiling via proximity ligation, sequencing); 10 mM Tris-HCl pH 7.5, 50 mM NaCl, 1 mM DTT, 4% glycerol, room temperature, 30 min; GST-TFs on glutathione beads, 16-mer random dsDNA library, 0.1% formaldehyde crosslink after washing; high values mean tight binding
FLI1 = molecular target: T1, FLI1 (Homo sapiens, UniProt Q01543 1-452); details: protein: recombinant; tags: N-terminal GST; dsDNA, one strand shown
T1 sequence: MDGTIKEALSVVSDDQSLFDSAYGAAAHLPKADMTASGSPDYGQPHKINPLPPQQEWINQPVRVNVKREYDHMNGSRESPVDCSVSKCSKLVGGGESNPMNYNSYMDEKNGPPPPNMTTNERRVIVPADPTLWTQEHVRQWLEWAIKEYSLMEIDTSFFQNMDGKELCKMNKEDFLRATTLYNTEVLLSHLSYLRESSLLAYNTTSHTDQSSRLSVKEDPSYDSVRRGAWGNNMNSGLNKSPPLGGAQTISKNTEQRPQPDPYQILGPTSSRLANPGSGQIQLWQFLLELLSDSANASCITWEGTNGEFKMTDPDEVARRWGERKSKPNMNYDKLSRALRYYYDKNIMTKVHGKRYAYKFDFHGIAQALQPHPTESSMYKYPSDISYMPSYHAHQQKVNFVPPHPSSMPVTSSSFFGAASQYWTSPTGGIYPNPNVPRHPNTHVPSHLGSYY
Method in brief: (§1)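 Beads coated with glutathione captured GST-fused human transcription factors that had been expressed in yeast, and the factors were then given DNA barcodes and pooled with a tag-only sample. The pools were incubated with 200 nmole of a random double-stranded 16-mer DNA library in Tris/NaCl/DTT/glycerol buffer for 30 min at room temperature, washed, crosslinked with 0.1% formaldehyde and proximity-ligated with BsaI/T4 ligase at 37 °C for 1 h. PCR amplification and Illumina NextSeq500 sequencing came last. Binding signal is each hexamer's read frequency for a factor divided by its frequency for the tag-only sample.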

ELK1 = molecular target: T2, ELK1 (Homo sapiens, UniProt P19419 1-428); details: protein: recombinant; tags: N-terminal GST; dsDNA, one strand shown
T2 sequence: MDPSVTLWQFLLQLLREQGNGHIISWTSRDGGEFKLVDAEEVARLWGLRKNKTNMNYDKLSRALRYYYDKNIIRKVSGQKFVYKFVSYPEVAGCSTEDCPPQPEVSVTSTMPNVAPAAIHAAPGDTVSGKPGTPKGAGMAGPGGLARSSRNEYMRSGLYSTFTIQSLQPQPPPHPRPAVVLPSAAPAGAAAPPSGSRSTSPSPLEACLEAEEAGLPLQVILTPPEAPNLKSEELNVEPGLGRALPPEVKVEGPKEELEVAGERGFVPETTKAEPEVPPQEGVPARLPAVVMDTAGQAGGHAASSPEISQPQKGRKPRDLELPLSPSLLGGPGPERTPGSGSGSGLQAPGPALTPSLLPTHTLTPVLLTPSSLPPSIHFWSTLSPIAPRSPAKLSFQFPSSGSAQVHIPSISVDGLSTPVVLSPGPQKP
Method in brief: as §1

GABPA = molecular target: T3, GABPA (Homo sapiens, UniProt Q06546 1-454); details: protein: recombinant; tags: N-terminal GST; dsDNA, one strand shown
T3 sequence: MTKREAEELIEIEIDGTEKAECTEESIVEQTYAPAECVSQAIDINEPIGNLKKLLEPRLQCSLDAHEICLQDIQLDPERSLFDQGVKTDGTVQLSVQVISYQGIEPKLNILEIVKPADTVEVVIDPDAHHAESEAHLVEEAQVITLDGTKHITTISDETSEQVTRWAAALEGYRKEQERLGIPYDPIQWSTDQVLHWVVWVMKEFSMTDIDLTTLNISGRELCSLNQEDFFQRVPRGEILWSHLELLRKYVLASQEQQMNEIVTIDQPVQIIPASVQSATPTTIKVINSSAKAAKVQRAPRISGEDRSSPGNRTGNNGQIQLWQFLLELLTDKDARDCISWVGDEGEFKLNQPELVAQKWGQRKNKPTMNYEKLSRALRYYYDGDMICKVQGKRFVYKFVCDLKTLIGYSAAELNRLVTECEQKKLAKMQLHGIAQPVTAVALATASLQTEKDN
Method in brief: as §1

ERG = molecular target: T4, ERG (Homo sapiens, UniProt P11308 1-479); details: protein: recombinant; tags: N-terminal GST; dsDNA, one strand shown
T4 sequence: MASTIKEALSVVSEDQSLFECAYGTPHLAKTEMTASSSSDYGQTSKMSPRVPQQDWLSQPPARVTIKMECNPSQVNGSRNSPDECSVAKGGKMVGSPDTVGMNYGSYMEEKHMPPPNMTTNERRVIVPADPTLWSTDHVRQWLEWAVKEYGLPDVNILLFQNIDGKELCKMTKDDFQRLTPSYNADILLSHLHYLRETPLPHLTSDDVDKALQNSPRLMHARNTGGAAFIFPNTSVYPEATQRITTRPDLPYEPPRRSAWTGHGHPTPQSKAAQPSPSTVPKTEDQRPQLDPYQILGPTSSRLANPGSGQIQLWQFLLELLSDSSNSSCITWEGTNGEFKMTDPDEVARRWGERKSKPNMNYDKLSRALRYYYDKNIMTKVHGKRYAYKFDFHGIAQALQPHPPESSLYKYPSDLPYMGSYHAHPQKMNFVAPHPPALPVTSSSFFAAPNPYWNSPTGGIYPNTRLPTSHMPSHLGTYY
Method in brief: as §1

ELF1 = ELF1 (Homo sapiens, UniProt P32519 1-619); details: protein: recombinant; tags: N-terminal GST; dsDNA, one strand shown
Sequence of ELF1 (P32519 whole entry): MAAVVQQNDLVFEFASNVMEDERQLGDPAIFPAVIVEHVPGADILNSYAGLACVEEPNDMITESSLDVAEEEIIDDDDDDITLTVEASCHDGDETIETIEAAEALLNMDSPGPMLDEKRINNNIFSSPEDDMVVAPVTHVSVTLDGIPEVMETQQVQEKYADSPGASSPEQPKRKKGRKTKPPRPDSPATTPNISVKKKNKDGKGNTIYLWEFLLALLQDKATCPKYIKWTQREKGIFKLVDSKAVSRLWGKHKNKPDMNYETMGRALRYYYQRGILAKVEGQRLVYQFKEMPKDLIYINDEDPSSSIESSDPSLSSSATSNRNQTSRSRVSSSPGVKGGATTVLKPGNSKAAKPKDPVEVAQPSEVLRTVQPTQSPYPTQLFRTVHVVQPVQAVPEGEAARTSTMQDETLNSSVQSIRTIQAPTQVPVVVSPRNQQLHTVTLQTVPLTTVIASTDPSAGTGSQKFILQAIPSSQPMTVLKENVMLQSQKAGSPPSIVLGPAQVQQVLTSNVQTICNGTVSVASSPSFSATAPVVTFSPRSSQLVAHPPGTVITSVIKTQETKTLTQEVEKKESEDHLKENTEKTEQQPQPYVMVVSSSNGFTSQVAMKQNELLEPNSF
Method in brief: as §1

EHF = molecular target: T5, EHF (Homo sapiens, UniProt Q9NZC4 1-300); details: protein: recombinant; tags: N-terminal GST; dsDNA, one strand shown
T5 sequence: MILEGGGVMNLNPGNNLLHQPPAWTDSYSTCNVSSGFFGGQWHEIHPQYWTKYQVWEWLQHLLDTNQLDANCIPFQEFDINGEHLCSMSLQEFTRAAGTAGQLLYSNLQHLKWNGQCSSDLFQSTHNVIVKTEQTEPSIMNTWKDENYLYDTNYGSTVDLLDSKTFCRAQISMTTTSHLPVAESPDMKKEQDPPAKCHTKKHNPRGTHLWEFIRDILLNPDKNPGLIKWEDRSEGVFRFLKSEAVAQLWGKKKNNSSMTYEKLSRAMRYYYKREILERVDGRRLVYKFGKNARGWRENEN
Method in brief: as §1

SPI1 = SPI1 (Homo sapiens, UniProt P17947 1-270); details: protein: recombinant; tags: N-terminal GST; dsDNA, one strand shown
Method in brief: as §1

SPIB = SPIB (Homo sapiens, UniProt Q01892 1-262); details: protein: recombinant; tags: N-terminal GST; dsDNA, one strand shown
Sequence of SPIB (Q01892 whole entry): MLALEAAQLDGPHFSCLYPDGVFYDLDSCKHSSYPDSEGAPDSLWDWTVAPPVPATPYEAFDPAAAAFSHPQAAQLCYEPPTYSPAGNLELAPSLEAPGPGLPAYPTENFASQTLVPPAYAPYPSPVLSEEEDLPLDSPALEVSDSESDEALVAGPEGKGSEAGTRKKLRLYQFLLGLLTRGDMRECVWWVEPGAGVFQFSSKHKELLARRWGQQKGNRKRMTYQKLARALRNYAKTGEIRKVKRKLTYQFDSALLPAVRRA
Method in brief: as §1

ELK3 = molecular target: T6, ELK3 (Homo sapiens, UniProt P41970 1-407); details: protein: recombinant; tags: N-terminal GST; dsDNA, one strand shown
T6 sequence: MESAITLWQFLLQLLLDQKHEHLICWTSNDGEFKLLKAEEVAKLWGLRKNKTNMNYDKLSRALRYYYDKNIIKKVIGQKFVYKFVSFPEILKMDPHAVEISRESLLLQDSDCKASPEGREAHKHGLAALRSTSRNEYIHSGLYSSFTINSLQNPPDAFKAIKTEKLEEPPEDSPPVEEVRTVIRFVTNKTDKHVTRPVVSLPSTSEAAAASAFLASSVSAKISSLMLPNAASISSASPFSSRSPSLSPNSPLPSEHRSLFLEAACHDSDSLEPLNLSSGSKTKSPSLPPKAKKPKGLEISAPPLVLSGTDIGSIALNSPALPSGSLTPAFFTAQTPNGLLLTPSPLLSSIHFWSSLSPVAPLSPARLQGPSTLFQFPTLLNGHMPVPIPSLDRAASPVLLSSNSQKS
Method in brief: as §1

FEV = molecular target: T7, FEV (Homo sapiens, UniProt Q99581 1-238); details: protein: recombinant; tags: N-terminal GST; dsDNA, one strand shown
T7 sequence: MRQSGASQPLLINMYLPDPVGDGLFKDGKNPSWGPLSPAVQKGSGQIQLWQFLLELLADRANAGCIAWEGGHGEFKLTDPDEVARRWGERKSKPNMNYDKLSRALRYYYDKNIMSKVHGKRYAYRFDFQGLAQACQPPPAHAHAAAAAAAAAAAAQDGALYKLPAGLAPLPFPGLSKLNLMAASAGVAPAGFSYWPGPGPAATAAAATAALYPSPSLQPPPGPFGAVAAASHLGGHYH
Method in brief: as §1

ETV5 = ETV5 (Homo sapiens, UniProt P41161 1-510); details: protein: recombinant; tags: N-terminal GST; dsDNA, one strand shown
Sequence of ETV5 (P41161 whole entry): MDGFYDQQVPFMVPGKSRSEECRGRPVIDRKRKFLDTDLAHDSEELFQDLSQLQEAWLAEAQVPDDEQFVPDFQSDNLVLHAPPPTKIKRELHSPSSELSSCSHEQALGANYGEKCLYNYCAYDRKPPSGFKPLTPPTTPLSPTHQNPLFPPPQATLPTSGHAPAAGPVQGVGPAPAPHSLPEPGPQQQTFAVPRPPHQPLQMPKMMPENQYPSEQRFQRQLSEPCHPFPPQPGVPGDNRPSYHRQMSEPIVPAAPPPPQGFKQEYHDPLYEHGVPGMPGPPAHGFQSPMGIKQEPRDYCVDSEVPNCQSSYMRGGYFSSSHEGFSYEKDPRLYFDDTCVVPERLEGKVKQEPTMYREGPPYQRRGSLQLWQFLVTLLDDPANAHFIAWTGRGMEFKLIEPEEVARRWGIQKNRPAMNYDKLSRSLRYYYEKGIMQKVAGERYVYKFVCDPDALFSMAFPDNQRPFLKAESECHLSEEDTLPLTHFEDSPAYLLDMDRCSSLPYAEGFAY
Method in brief: as §1

HSF1 = HSF1 (Homo sapiens, UniProt Q00613 1-529); details: protein: recombinant; tags: N-terminal GST; chain copies: 3; dsDNA, one strand shown
Sequence of HSF1 (Q00613 whole entry): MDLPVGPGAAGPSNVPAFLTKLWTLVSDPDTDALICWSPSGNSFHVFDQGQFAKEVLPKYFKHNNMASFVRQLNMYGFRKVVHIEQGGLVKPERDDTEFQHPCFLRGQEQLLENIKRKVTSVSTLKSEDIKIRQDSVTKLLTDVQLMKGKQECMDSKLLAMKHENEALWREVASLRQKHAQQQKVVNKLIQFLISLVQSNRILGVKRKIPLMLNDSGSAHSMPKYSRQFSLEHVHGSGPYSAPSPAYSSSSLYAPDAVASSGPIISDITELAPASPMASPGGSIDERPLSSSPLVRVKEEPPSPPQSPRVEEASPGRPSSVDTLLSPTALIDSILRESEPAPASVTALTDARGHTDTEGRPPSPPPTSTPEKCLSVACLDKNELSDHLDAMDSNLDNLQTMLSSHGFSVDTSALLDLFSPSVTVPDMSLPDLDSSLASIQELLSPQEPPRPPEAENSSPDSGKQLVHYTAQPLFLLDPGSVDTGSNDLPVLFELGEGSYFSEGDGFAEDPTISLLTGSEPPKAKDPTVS
Method in brief: as §1

SPIC = molecular target: T8, SPIC (Homo sapiens, UniProt Q8N5J4 1-248); details: protein: recombinant; tags: N-terminal GST; dsDNA, one strand shown
T8 sequence: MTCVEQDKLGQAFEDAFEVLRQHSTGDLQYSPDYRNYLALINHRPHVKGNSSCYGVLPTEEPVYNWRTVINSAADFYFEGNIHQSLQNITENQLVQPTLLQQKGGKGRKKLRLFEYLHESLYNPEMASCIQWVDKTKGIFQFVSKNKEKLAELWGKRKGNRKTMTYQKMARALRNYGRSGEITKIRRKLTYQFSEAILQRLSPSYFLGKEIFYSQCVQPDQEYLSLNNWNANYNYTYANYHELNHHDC
Method in brief: as §1

ELF4 = ELF4 (Homo sapiens, UniProt Q99607 1-663); details: protein: recombinant; tags: N-terminal GST; dsDNA, one strand shown
Sequence of ELF4 (Q99607 whole entry): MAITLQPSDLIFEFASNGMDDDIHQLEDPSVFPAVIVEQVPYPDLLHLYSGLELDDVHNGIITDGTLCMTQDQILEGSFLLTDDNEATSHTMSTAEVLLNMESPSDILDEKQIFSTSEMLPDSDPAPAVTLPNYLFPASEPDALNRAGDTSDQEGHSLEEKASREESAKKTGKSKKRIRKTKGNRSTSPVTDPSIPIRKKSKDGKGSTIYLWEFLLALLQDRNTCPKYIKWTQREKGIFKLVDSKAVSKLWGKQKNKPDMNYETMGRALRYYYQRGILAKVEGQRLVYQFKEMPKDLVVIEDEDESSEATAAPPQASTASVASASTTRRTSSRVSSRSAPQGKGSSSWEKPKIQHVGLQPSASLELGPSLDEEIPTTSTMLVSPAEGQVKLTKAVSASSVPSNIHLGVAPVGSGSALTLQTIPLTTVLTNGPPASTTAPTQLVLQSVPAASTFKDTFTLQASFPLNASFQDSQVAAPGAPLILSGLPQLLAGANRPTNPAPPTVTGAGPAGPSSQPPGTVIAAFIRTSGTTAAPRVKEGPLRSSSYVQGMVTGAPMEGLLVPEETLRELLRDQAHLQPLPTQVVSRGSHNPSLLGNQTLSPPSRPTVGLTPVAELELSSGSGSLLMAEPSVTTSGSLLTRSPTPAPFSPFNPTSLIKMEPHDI
Method in brief: as §1

ELK4 = molecular target: T9, ELK4 (Homo sapiens, UniProt P28324-2 1-405); details: protein: recombinant; tags: N-terminal GST; dsDNA, one strand shown
T9 sequence: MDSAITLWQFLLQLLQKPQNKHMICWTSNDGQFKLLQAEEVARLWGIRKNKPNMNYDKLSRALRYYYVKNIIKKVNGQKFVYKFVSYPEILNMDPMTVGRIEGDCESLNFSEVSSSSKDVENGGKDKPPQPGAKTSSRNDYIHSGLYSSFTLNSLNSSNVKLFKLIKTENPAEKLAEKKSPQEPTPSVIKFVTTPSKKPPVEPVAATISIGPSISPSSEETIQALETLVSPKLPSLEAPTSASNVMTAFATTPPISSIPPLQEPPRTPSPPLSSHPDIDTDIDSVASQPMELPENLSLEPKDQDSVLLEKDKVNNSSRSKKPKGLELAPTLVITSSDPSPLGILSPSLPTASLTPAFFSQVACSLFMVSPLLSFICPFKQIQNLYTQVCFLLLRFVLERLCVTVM
Method in brief: as §1

ETV2 = molecular target: T10, ETV2 (Homo sapiens, UniProt O00321 1-342); details: protein: recombinant; tags: N-terminal GST; dsDNA, one strand shown
T10 sequence: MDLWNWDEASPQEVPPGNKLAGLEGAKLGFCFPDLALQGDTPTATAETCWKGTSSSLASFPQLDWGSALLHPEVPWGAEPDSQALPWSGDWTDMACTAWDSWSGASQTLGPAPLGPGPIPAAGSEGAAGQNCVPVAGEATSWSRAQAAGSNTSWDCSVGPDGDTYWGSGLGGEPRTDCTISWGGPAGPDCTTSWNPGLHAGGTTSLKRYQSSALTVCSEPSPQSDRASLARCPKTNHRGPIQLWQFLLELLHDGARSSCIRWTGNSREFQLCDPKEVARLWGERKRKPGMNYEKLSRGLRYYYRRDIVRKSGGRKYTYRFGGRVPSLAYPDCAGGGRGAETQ
Method in brief: as §1

ELF3 = molecular target: T11, ELF3 (Homo sapiens, UniProt P78545 1-371); details: protein: recombinant; tags: N-terminal GST; dsDNA, one strand shown
T11 sequence: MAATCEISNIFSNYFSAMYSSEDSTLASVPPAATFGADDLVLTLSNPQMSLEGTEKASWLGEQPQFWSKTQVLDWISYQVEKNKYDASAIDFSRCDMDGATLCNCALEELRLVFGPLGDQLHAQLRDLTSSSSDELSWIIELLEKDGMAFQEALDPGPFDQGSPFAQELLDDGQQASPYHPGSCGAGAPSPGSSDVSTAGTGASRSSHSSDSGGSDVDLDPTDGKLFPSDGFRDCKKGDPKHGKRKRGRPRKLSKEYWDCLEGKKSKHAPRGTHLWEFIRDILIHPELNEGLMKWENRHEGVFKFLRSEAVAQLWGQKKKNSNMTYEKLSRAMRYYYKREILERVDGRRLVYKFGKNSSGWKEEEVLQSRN
Method in brief: as §1

CRX = CRX (Homo sapiens, UniProt O43186 1-299); details: protein: recombinant; tags: N-terminal GST; dsDNA, one strand shown
Sequence of CRX (O43186 whole entry): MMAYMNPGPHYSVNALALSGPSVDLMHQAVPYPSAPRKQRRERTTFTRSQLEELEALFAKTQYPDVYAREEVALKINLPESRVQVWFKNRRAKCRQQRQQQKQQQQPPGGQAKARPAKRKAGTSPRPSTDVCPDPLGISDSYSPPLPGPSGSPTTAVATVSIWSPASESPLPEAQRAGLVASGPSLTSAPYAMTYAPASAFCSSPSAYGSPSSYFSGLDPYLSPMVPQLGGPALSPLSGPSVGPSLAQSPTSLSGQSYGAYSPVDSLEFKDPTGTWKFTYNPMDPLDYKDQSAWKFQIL
Method in brief: as §1

ETV1 = ETV1 (Homo sapiens, UniProt P50549 1-477); details: protein: recombinant; tags: N-terminal GST; dsDNA, one strand shown
Sequence of ETV1 (P50549 whole entry): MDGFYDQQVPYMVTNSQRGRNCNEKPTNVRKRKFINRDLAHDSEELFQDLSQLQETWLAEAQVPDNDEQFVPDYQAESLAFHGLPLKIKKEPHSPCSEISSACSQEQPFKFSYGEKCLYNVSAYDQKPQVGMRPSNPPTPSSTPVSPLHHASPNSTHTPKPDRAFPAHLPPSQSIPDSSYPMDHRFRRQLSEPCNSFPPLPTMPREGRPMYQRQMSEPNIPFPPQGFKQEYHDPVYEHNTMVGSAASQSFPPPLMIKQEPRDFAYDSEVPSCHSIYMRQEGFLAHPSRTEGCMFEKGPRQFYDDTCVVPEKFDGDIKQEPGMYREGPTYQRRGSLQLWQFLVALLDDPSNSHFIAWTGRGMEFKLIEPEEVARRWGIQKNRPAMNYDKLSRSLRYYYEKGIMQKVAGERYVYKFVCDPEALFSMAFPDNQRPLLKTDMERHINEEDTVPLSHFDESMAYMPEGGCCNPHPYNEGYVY
Method in brief: as §1

In the case of AGCTCC, the binding signal (FLI1) was 1.38 fold enrichment (6-mer frequency, TF over GST control), the binding signal (ELK1) was 1.23 fold enrichment (6-mer frequency, TF over GST control) and the binding signal (GABPA) was 1.32 fold enrichment (6-mer frequency, TF over GST control). The binding signal (ERG) was 1.2 fold enrichment (6-mer frequency, TF over GST control), the binding signal (ELF1) was 1.28 fold enrichment (6-mer frequency, TF over GST control) and the binding signal (EHF) was 1.31 fold enrichment (6-mer frequency, TF over GST control). For the same sequence, the binding signal (SPI1) was 1.25 fold enrichment (6-mer frequency, TF over GST control), the binding signal (SPIB) was 1.21 fold enrichment (6-mer frequency, TF over GST control) and the binding signal (ELK3) was 1.17 fold enrichment (6-mer frequency, TF over GST control). The binding signal (FEV) was 1.26 fold enrichment (6-mer frequency, TF over GST control), the binding signal (ETV5) was 1.29 fold enrichment (6-mer frequency, TF over GST control) and the binding signal (HSF1) was 1.22 fold enrichment (6-mer frequency, TF over GST control). The binding signal (SPIC) was 1.26 fold enrichment (6-mer frequency, TF over GST control), the binding signal (ELF4) was 1.43 fold enrichment (6-mer frequency, TF over GST control) and the binding signal (ELK4) was 1.16 fold enrichment (6-mer frequency, TF over GST control). For the same sequence, the binding signal (ETV2) was 1.35 fold enrichment (6-mer frequency, TF over GST control), the binding signal (ELF3) was 1.33 fold enrichment (6-mer frequency, TF over GST control) and the binding signal (CRX) was 1.3 fold enrichment (6-mer frequency, TF over GST control). For the same sequence, the binding signal (ETV1) was 1.29 fold enrichment (6-mer frequency, TF over GST control).
